Targets with a hit are over-represented here; the source holds about 7,900 in all. About 0.6% of all pairs of compound and target were hits. Values without a mark were called inactive.
How the values were obtained:
Experiment in all cases: log2 fold change, soluble protein after heating vs DMSO (PISA); higher = thermal stabilisation; K562 cells, 10 uM, 30 min; active = over 0.2 and 3.5 SD of the protein, either way, in both replicates (recomputed)
[1] = compound: CC1=C(C=C(C=C1)NC(=O)C2=CC(=CC=C2)C(C)(C)C#N)NC3=CC4=C(C=C3)N=CN(C4=O)C
Summary of the method: (§1)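 Soluble protein was quantified by TMTpro 16plex LC-MS/MS after channel sums were equalised. It was obtained as the supernatant after 21,000xg for 90 min from pooled aliquots of K562 cells (2×10^6 cells/mL, 10 μM compound, 30 min) heated for 3 min across 48°C-58°C and extracted in PBS with 0.5% NP-40 at 4°C. Thermal stability values are relative to control samples and come from duplicates. They are given as log2 fold changes.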

[2] = compound: CC1=C(C=C(C=C1)NC(=O)C2=CC(=CC=C2)N(C)C)NC(=O)C3=CC=C(C=C3)O
Summary of the method: as §1

[3] = compound: CC1=CC=C(C=C1)SC2=C3C=C(SC3=CN=C2)C(=O)N
Summary of the method: as §1

[4] = compound: CC1=NC(=CC=C1)C2=C(N=C(N2)C(C)(C)C)C3=CC4=NC=CN=C4C=C3
Summary of the method: as §1

Nexturastat A = compound: CCCCN(Cc1ccc(C(=O)NO)cc1)C(=O)Nc1ccccc1 [Nexturastat A]
Summary of the method: as §1

[5] = compound: CCCS(=O)(=O)Nc1ccc(F)c(C(=O)c2c[nH]c3ncc(Cl)cc23)c1F
Summary of the method: as §1

[6] = compound: CCCc1cc(C)[nH]c(=O)c1CNC(=O)c1cc(-c2ccnc(N3CCN(C)CC3)c2)cc2c1cnn2C(C)C
Summary of the method: as §1

givinostat = compound: CCN(CC)Cc1ccc2cc(COC(=O)Nc3ccc(C(=O)NO)cc3)ccc2c1 [givinostat]
Summary of the method: as §1

barasertib = compound: CCN(CCCOc1ccc2c(Nc3cc(CC(=O)Nc4cccc(F)c4)[nH]n3)ncnc2c1)CCOP(=O)(O)O [barasertib]
Summary of the method: as §1

[7] = compound: CC[C@@H]1C(=O)N(C)c2cnc(Nc3ccc(C(=O)NC4CCN(C)CC4)cc3OC)nc2N1C1CCCC1
Summary of the method: as §1

volasertib = compound: CC[C@@H]1C(=O)N(C)c2cnc(Nc3ccc(C(=O)N[C@H]4CC[C@H](N5CCN(CC6CC6)CC5)CC4)cc3OC)nc2N1C(C)C [volasertib]
Summary of the method: as §1

[8] = compound: CC[C@H](C)N1C=C(C2=C(C=C(C=C21)C3=CN=C(C=C3)N4CCNCC4)C(=O)NCC5=C(C=C(NC5=O)C)C)C
Summary of the method: as §1

epoxomicin = compound: CC[C@H](C)[C@@H](C(=O)N[C@@H]([C@@H](C)O)C(=O)N[C@@H](CC(C)C)C(=O)[C@]1(CO1)C)NC(=O)[C@H]([C@@H](C)CC)N(C)C(=O)C [epoxomicin]
Summary of the method: as §1

[9] = compound: CCn1c(C(=O)N(C2CC2)C2CC2)cc2c3c(ncn3C)c(Nc3cc(C)n(C)n3)nc21
Summary of the method: as §1

[10] = compound: CCn1cc(-c2ccnc3[nH]c(-c4cccc(CN(C)C)c4)cc23)c(-c2ccc(NC(=O)N(C)C)cc2)n1
Summary of the method: as §1

rosiglitazone = compound: CN(CCOC1=CC=C(C=C1)C[C@H]2C(=O)NC(=O)S2)C3=CC=CC=N3 (racemic) [rosiglitazone]
Summary of the method: as §1

[11] = compound: CN1C2=C(C3=C1C(=O)N(N=C3)CC4=CC(=CC=C4)N)SC(=C2)S(=O)C
Summary of the method: as §1

[12] = compound: CN1CCC(CNc2ccc3ncc(-c4cccc(OC(F)(F)F)c4)n3n2)CC1
Summary of the method: as §1

vemurafenib = compound: CCCS(=O)(=O)Nc1ccc(F)c(C(=O)c2c[nH]c3ncc(-c4ccc(Cl)cc4)cc23)c1F [vemurafenib]
Summary of the method: as §1

[13] = compound: CN(C)CC(=O)Nc1ccc2[nH]c(=O)c3ccccc3c2c1
Summary of the method: as §1

Sequence of UniProt Q8NDX5 (Q8NDX5 whole entry, looked up): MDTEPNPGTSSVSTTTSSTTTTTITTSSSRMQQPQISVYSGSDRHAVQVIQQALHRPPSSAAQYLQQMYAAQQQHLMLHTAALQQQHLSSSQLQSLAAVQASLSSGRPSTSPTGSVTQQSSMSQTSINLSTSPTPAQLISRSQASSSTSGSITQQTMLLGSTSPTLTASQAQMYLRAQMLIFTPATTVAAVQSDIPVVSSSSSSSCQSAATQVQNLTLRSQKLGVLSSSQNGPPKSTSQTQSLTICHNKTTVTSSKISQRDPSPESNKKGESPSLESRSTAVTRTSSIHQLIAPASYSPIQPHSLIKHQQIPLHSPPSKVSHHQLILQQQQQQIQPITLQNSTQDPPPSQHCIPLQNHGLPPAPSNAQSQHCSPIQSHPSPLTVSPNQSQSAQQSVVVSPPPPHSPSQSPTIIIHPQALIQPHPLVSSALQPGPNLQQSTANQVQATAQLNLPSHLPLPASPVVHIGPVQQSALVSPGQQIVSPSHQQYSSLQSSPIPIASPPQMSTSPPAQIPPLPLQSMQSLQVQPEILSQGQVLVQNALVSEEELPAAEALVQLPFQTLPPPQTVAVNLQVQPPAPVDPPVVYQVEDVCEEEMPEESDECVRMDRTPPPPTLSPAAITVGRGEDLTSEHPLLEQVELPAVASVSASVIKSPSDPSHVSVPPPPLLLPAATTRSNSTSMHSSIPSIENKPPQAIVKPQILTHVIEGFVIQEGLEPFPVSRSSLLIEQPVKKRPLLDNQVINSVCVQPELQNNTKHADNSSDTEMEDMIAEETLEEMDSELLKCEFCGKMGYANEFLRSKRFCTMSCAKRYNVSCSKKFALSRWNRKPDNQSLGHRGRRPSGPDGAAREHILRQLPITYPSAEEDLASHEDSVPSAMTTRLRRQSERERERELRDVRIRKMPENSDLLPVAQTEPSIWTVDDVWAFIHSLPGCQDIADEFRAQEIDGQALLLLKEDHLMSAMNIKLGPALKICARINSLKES
Sequence of UniProt Q8N2W9 (Q8N2W9 whole entry, looked up): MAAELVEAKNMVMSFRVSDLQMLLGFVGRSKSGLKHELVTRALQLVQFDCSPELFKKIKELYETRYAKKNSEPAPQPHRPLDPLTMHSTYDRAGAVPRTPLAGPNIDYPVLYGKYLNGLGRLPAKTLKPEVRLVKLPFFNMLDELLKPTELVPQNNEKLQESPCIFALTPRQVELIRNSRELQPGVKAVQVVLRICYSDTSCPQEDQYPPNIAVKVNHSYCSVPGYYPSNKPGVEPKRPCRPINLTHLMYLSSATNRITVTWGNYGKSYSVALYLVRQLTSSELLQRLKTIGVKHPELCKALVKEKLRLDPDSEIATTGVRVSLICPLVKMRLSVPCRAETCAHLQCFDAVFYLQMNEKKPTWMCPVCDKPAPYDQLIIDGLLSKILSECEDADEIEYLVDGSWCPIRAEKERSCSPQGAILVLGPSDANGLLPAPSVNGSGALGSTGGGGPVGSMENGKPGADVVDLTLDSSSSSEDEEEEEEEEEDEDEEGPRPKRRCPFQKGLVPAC
Sequence of UniProt Q86UU1 (Q86UU1 whole entry, looked up): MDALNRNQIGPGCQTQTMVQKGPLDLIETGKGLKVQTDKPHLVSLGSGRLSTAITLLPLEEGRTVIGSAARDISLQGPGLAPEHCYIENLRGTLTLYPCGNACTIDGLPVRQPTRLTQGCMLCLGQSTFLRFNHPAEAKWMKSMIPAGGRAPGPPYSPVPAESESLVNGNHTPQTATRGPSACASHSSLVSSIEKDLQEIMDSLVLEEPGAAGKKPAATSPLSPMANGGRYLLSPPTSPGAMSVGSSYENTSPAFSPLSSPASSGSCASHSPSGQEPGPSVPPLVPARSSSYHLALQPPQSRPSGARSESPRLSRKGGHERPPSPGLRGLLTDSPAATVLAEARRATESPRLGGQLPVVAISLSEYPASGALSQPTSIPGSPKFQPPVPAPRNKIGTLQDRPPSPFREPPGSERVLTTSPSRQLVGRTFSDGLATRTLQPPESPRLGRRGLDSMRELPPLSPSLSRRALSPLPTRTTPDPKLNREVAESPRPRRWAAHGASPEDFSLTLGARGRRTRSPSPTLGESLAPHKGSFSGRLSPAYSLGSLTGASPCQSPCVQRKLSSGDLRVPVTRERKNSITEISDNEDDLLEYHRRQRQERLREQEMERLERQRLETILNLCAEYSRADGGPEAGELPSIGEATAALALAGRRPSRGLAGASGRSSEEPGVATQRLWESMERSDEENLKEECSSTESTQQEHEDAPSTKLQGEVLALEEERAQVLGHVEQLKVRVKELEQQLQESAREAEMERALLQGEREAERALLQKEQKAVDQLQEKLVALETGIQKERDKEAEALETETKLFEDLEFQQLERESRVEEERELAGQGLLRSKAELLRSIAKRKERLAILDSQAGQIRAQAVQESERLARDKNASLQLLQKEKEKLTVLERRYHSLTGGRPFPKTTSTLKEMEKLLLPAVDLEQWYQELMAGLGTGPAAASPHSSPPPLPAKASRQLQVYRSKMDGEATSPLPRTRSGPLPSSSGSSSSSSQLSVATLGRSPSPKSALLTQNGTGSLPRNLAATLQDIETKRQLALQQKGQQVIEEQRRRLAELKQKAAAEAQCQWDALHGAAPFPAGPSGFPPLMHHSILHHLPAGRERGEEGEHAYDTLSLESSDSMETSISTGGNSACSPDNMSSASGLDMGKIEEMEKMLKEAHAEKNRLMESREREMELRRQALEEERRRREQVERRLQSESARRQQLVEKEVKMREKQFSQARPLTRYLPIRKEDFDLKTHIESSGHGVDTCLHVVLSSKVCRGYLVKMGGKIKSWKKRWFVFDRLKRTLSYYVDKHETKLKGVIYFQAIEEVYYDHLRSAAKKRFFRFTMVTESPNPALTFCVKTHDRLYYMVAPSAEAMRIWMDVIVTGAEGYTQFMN
Sequence of UniProt P46020 (P46020 whole entry, looked up): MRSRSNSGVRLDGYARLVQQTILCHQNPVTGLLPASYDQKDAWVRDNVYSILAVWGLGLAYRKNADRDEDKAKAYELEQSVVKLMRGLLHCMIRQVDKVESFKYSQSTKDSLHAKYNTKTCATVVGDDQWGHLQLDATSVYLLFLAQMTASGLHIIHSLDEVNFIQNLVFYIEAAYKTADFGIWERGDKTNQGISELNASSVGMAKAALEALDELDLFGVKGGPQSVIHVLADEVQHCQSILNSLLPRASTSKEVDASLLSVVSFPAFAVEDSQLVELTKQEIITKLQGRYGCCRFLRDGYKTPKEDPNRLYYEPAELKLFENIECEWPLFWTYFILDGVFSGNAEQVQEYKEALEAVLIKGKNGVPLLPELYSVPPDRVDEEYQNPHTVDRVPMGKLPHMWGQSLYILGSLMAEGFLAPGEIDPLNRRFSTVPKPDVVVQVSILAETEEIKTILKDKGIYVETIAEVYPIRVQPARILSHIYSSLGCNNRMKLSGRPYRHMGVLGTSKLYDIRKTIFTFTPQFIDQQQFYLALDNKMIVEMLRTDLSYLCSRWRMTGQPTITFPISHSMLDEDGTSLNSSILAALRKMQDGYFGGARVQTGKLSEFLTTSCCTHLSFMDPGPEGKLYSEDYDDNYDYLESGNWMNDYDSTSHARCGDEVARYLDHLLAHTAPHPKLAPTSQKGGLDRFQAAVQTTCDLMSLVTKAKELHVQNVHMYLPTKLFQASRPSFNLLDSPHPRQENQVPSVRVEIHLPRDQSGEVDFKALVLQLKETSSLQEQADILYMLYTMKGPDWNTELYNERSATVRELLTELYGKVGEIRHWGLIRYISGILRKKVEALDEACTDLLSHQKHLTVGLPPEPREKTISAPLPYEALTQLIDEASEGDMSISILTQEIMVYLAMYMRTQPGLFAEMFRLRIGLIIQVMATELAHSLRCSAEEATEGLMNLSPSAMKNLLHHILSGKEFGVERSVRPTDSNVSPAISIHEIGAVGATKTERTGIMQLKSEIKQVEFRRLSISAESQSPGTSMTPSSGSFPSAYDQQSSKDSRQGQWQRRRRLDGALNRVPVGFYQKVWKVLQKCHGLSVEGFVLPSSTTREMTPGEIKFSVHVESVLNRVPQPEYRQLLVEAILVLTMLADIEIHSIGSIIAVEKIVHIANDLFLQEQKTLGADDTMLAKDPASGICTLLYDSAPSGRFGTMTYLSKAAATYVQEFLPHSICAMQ
Sequence of UniProt Q15173 (Q15173 whole entry, looked up): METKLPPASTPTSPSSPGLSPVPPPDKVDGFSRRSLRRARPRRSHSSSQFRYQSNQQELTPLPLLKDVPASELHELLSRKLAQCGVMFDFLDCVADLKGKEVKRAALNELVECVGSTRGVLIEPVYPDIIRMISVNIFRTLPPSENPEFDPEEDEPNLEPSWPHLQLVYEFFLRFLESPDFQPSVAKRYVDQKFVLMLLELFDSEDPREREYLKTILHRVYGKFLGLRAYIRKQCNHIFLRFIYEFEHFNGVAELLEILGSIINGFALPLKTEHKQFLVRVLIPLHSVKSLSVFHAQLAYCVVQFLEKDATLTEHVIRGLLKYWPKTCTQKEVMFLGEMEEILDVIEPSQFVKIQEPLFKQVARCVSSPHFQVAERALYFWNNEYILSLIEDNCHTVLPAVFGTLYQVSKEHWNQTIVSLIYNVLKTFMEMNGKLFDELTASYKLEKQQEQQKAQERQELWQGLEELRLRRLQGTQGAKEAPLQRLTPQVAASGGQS
Sequence of UniProt Q86YH6 (Q86YH6 whole entry, looked up): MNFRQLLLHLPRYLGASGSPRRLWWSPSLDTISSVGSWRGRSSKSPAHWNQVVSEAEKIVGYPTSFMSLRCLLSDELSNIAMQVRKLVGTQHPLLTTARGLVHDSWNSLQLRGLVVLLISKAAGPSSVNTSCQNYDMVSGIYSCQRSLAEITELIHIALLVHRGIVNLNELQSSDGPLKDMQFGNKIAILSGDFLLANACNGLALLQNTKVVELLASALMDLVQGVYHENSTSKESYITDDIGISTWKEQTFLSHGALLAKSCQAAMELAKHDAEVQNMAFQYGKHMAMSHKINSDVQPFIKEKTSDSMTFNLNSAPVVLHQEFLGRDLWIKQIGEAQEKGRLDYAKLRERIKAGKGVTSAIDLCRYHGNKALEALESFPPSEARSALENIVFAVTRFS

Row | Target | log2 fold change [1] | log2 fold change [2] | log2 fold change [3] | log2 fold change [4] | log2 fold change (Nexturastat A) | log2 fold change [5] | log2 fold change [6] | log2 fold change (givinostat) | log2 fold change (barasertib) | log2 fold change [7] | log2 fold change (volasertib) | log2 fold change [8] | log2 fold change (epoxomicin) | log2 fold change [9] | log2 fold change [10] | log2 fold change (rosiglitazone) | log2 fold change [11] | log2 fold change [12] | log2 fold change (vemurafenib) | log2 fold change [13]
1 | PHKA1 (UniProt P46020) | -0.027 | -0.155 | -0.062 | -0.033 | 0.047 | 0.019 | 0.076 | -0.024 | -0.133 | 0.042 | -0.367 | 0.076 | -0.039 | -0.019 | 0.143 | -0.038 | 0.112 | -0.045 |  | 
2 | PDSS2 (UniProt Q86YH6) | -0.215 | 0.017 | 0.093 | -0.083 | -0.126 | 0.244 |  | -0.046 | 0.027 | 0.021 | 0.016 | 0.12 | 0.024 | 0.048 | -0.069 | 0.055 | 0.02 | 0.018 | -0.03 | 0.05
3 | PMS2CL (UniProt Q68D20) |  | 0.089 |  |  | -0.109 |  | 0.129 |  |  |  |  | -0.126 | 0.126 |  |  |  |  |  |  | 
4 | PTP4A3 (UniProt O75365) |  |  |  |  |  |  |  |  | -0.01 |  |  |  |  |  |  | 0.045 |  |  | 0.207 | 0.205
5 | PIAS4 (UniProt Q8N2W9) |  | -0.137 | -0.101 | 0.222 | 0.353 | 0.07 | 1.31 |  |  |  | -0.406 |  | 0.11 |  | -0.064 |  | 0.173 | 0.062 |  | 
6 | PUF60 isoform 2 (UniProt Q9UHX1) |  | 0.04 | 0.199 |  |  | 0.35 | 0.123 |  | 0.095 |  | -0.372 |  |  |  |  | -0.011 | -0.259 |  | 0.135 | 0.067
7 | PRKD2 (UniProt M0R346) | -0.011 |  |  |  | 0.236 |  |  |  | -0.337 |  |  |  | -0.072 |  | -0.025 | -0.026 |  | -0.14 |  | 
8 | PCBP2 (UniProt F8VZX2) |  | -0.14 |  | 0.005 |  |  | -0.098 | 0.009 | -0.173 |  |  | 0.075 |  | 0.073 |  | 0.065 | 0.098 |  |  | 
9 | PPP2R5B (UniProt Q15173) |  |  | -0.131 |  |  | 0.104 | -0.013 | 0.083 | 0.009 | -0.348 | -0.173 | 0.021 |  | 0.025 | 0.015 | 0.11 | -0.05 | -0.529 (active) | -0.104 | 0.128
10 | PAN2 (UniProt Q504Q3) |  |  |  |  |  |  |  |  | 0.088 | 0.101 |  | 0.167 |  |  |  | 0.181 | 0.143 |  | -0.128 | 0.006
11 | POLR2M (UniProt Q6EEV4) | 0.091 |  | -0.062 | 0.046 | -0.403 | -0.066 | -0.073 | -0.105 | -0.055 | 0.13 | 0.009 | 0.002 | 0.154 | 0.027 |  | 0.097 | 0.105 |  | 0.017 | 0.091
12 | PHC3 isoform 7 (UniProt Q8NDX5) | 0.102 |  | 0.088 | 0.266 | -0.43 | 0.096 | 0.116 | 0.17 | 0 | 0.076 | -0.163 | 0.178 | 0.254 | -0.113 |  | 0.066 |  |  |  | 
13 | PRR14L (UniProt Q5THK1) |  |  | -0.039 |  |  | -0.038 |  |  |  |  | 0.218 | -0.088 |  |  | 0.006 |  |  | 0.073 | -0.62 (active) | -0.134
14 | PHLDB1 isoform 2 (UniProt Q86UU1) |  | 0.01 | 0.047 | 0.047 | 0.045 | 0.016 | 0.14 | -0.012 | 0.117 | -0.03 | -0.222 | -0.06 | 0.061 | -0.02 | -0.04 | 0.055 | -0.022 | -0.585 (active) | 0.031 | -0.034
15 | PSMC1 (UniProt G3V4X1) |  |  | -0.384 |  |  | -0.154 |  | 0.095 |  |  | 0.141 | -0.01 |  | -0.135 | 0.108 |  |  | -0.282 |  | 
16 | PDE4A (UniProt P27815) |  | -0.028 | -0.047 | 0.062 | 0.061 | 0.024 |  | 0.015 | 0.049 |  | -0.331 |  | -0.124 | 0.099 |  | 0.078 |  |  | 0.006 | 0.082
17 | PSMA3 (UniProt G3V4X5) |  | -0.046 | -0.117 | 0.184 |  | 0.013 |  |  | 0.103 |  | 0.139 |  |  |  |  | 0.122 |  |  | -0.012 | 0.084
18 | PIGH (UniProt Q14442) |  | 0.001 | 0.027 | 0 | 0.141 | -0.025 | -0.069 | -0.011 | -0.219 | 0.06 | -0.008 |  | -0.128 | 0.022 | -0.038 | 0.058 | 0.115 | 0.051 | 0 | 0.013
19 | PRKX (UniProt P51817) |  |  |  |  |  |  | -0.103 | 0.036 | 0.126 |  |  |  |  | -0.019 |  | 0.191 |  |  |  | 
20 | PSMC3 (UniProt E9PLG2) | -0.381 |  |  | -0.217 | 0.04 |  | -0.08 |  | 0.02 |  |  |  | -0.273 |  |  | 0.043 | 0.046 |  | -0.157 | -0.238
21 | PPP2R5C isoform 2 (UniProt Q13362) |  | -0.047 |  | 0.022 |  |  | -0.016 | 0.048 | 0.055 | -0.209 |  |  |  | -0.099 |  | 0.009 |  |  |  | 
22 | PSMA3 (UniProt H0YJ03) |  | 0.019 | 0.019 | -0.194 |  | -0.134 |  |  |  | 0.115 | 0.076 |  |  |  |  |  | 0.027 |  | -0.145 | -0.04
